How the values were obtained:
Test in all cases: DAPPL (digital affinity profiling via proximity ligation, sequencing); 10 mM Tris-HCl pH 7.5, 50 mM NaCl, 1 mM DTT, 4% glycerol, room temperature, 30 min; GST-TFs on glutathione beads, 16-mer random dsDNA library, 0.1% formaldehyde crosslink after washing; high values mean tight binding
FLI1 = biological target: T1, FLI1 (Homo sapiens, UniProt Q01543 1-452); settings: protein: recombinant; tags: N-terminal GST; dsDNA, one strand shown
T1 sequence: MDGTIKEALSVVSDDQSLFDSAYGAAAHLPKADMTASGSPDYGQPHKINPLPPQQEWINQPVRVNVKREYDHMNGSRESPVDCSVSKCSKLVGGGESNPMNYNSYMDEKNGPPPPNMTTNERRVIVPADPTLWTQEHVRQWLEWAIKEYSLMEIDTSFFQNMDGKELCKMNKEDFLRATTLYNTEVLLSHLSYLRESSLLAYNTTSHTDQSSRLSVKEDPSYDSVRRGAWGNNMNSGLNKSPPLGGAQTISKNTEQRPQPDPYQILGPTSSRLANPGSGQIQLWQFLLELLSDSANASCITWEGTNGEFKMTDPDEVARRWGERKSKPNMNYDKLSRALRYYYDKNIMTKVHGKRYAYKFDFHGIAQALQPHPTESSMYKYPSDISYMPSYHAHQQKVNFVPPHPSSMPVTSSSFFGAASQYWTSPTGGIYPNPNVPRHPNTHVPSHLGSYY
Procedure, shortened: (§1)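 After expression in yeast as GST fusions, human transcription factors were bound to glutathione beads, DNA-barcoded and mixed with a tag-only sample. The pools were incubated with 200 nmole of a 16-mer random double-stranded DNA library in Tris/NaCl/DTT/glycerol buffer (30 min, room temperature), washed and crosslinked with 0.1% formaldehyde. Proximity ligation with BsaI/T4 ligase ran for 1 h at 37 °C, before PCR amplification and sequencing on an Illumina NextSeq500. Binding signal is a hexamer's read frequency for a factor divided by its frequency for the tag-only sample.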

GABPA = biological target: T2, GABPA (Homo sapiens, UniProt Q06546 1-454); settings: protein: recombinant; tags: N-terminal GST; dsDNA, one strand shown
T2 sequence: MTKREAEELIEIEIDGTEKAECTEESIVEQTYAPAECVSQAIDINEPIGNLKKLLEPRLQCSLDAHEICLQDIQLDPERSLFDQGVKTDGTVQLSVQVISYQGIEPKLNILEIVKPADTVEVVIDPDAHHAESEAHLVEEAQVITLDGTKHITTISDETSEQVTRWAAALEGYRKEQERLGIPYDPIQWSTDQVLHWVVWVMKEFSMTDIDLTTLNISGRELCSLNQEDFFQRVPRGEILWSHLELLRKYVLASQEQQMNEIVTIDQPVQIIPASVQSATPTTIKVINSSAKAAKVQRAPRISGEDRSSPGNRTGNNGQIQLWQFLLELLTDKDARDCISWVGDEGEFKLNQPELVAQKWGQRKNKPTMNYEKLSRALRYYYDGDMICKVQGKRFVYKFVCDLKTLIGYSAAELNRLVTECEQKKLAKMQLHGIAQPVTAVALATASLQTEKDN
Procedure, shortened: as §1

ERG = biological target: T3, ERG (Homo sapiens, UniProt P11308 1-479); settings: protein: recombinant; tags: N-terminal GST; dsDNA, one strand shown
T3 sequence: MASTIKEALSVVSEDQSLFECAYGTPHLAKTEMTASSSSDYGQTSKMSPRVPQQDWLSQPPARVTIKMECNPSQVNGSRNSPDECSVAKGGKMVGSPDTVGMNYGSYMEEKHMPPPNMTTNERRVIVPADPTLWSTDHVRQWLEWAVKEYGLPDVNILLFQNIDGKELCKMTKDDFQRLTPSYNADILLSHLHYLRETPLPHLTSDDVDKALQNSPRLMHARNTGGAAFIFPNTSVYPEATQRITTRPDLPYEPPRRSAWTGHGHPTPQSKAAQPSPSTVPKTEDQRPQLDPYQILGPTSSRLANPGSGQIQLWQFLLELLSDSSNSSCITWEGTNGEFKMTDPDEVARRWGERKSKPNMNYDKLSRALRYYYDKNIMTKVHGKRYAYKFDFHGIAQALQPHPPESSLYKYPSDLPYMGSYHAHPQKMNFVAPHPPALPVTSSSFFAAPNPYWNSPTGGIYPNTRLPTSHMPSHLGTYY
Procedure, shortened: as §1

ELF1 = ELF1 (Homo sapiens, UniProt P32519 1-619); settings: protein: recombinant; tags: N-terminal GST; dsDNA, one strand shown
Procedure, shortened: as §1

EHF = biological target: T4, EHF (Homo sapiens, UniProt Q9NZC4 1-300); settings: protein: recombinant; tags: N-terminal GST; dsDNA, one strand shown
T4 sequence: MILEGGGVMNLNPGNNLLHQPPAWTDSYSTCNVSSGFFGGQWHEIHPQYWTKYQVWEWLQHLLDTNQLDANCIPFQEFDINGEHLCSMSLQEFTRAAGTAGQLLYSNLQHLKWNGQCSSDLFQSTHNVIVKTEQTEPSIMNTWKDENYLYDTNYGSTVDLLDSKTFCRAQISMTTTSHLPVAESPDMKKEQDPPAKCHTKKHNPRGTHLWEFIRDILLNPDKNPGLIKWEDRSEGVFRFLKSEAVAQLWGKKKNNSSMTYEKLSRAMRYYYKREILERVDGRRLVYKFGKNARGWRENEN
Procedure, shortened: as §1

SPI1 = SPI1 (Homo sapiens, UniProt P17947 1-270); settings: protein: recombinant; tags: N-terminal GST; dsDNA, one strand shown
Procedure, shortened: as §1

SPIB = SPIB (Homo sapiens, UniProt Q01892 1-262); settings: protein: recombinant; tags: N-terminal GST; dsDNA, one strand shown
Procedure, shortened: as §1

FEV = biological target: T5, FEV (Homo sapiens, UniProt Q99581 1-238); settings: protein: recombinant; tags: N-terminal GST; dsDNA, one strand shown
T5 sequence: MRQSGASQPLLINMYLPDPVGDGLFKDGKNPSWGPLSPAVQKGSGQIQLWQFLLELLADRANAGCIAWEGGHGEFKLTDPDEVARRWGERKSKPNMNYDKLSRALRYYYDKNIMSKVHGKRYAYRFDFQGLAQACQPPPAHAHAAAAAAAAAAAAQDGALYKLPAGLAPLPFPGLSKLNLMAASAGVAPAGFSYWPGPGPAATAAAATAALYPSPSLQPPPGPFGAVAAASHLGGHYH
Procedure, shortened: as §1

ETV5 = ETV5 (Homo sapiens, UniProt P41161 1-510); settings: protein: recombinant; tags: N-terminal GST; dsDNA, one strand shown
Procedure, shortened: as §1

HSF1 = HSF1 (Homo sapiens, UniProt Q00613 1-529); settings: protein: recombinant; tags: N-terminal GST; chain copies: 3; dsDNA, one strand shown
Procedure, shortened: as §1

SPIC = biological target: T6, SPIC (Homo sapiens, UniProt Q8N5J4 1-248); settings: protein: recombinant; tags: N-terminal GST; dsDNA, one strand shown
T6 sequence: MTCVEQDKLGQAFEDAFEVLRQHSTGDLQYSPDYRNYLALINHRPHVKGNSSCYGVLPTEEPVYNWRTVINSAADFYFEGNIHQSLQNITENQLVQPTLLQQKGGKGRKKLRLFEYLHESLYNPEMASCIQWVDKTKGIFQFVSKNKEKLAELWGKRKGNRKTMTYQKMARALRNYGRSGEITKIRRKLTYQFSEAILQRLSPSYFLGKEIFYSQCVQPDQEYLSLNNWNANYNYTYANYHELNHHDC
Procedure, shortened: as §1

ELF4 = ELF4 (Homo sapiens, UniProt Q99607 1-663); settings: protein: recombinant; tags: N-terminal GST; dsDNA, one strand shown
Procedure, shortened: as §1

ELK4 = biological target: T7, ELK4 (Homo sapiens, UniProt P28324-2 1-405); settings: protein: recombinant; tags: N-terminal GST; dsDNA, one strand shown
T7 sequence: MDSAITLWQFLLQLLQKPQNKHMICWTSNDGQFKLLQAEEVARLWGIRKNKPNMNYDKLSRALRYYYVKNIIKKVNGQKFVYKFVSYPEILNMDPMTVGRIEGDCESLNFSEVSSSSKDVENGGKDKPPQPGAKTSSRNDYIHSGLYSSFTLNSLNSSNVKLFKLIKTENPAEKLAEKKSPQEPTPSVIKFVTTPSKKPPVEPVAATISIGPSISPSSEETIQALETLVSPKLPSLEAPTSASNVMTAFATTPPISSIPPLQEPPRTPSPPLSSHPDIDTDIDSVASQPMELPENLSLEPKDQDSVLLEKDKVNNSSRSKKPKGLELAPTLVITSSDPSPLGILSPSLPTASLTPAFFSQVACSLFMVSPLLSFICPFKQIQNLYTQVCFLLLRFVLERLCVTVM
Procedure, shortened: as §1

ETV2 = biological target: T8, ETV2 (Homo sapiens, UniProt O00321 1-342); settings: protein: recombinant; tags: N-terminal GST; dsDNA, one strand shown
T8 sequence: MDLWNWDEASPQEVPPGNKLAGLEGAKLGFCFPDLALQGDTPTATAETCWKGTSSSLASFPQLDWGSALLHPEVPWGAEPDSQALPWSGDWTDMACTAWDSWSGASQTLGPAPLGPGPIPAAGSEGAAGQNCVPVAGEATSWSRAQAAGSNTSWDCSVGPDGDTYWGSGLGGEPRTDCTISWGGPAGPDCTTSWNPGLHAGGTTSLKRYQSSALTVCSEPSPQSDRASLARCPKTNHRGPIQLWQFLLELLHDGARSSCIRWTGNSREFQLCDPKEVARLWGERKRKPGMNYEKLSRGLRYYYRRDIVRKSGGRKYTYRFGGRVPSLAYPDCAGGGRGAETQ
Procedure, shortened: as §1

ELF3 = biological target: T9, ELF3 (Homo sapiens, UniProt P78545 1-371); settings: protein: recombinant; tags: N-terminal GST; dsDNA, one strand shown
T9 sequence: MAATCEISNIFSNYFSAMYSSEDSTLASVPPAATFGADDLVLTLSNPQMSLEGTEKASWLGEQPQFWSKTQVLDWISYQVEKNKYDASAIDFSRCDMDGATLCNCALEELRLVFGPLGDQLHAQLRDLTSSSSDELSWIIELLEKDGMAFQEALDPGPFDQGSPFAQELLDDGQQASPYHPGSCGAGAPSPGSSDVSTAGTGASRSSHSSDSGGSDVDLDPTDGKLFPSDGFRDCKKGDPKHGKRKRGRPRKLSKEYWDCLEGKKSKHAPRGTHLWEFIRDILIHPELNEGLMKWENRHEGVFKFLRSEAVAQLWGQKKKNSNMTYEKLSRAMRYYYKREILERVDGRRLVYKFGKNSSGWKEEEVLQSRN
Procedure, shortened: as §1

ETV1 = ETV1 (Homo sapiens, UniProt P50549 1-477); settings: protein: recombinant; tags: N-terminal GST; dsDNA, one strand shown
Procedure, shortened: as §1

Sequence of ETV5 (P41161 whole entry): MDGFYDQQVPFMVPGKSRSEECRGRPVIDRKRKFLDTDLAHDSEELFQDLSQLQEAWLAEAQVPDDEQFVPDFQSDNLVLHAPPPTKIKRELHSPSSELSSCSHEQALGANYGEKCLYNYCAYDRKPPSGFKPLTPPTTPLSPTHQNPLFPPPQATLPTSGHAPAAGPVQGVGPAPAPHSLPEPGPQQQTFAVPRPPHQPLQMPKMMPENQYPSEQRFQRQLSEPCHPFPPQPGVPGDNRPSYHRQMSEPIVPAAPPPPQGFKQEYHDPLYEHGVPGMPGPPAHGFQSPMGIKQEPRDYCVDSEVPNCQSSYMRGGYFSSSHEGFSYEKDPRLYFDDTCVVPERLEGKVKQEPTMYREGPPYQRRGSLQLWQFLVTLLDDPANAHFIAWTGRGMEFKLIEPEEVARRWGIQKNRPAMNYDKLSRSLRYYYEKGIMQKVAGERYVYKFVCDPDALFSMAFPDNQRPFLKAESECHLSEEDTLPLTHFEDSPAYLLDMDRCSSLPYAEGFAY
Sequence of ELF4 (Q99607 whole entry): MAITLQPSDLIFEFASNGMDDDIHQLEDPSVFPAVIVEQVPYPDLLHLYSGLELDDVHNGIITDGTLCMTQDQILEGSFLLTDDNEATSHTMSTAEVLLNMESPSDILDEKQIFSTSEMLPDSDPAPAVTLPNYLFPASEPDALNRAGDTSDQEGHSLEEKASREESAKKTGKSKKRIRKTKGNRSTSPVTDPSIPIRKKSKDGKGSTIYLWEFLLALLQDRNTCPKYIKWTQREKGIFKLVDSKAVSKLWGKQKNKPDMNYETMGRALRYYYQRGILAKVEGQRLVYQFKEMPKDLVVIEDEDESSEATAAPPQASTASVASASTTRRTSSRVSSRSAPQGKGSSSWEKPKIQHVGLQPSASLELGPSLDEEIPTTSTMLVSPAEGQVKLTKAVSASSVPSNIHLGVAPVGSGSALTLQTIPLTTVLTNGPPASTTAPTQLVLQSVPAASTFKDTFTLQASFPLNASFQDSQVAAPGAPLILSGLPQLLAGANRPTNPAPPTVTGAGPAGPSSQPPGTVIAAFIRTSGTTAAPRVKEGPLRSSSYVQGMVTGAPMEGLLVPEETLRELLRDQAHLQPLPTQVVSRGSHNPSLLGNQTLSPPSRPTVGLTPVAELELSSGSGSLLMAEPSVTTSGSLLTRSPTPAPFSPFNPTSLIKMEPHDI
Sequence of ETV1 (P50549 whole entry): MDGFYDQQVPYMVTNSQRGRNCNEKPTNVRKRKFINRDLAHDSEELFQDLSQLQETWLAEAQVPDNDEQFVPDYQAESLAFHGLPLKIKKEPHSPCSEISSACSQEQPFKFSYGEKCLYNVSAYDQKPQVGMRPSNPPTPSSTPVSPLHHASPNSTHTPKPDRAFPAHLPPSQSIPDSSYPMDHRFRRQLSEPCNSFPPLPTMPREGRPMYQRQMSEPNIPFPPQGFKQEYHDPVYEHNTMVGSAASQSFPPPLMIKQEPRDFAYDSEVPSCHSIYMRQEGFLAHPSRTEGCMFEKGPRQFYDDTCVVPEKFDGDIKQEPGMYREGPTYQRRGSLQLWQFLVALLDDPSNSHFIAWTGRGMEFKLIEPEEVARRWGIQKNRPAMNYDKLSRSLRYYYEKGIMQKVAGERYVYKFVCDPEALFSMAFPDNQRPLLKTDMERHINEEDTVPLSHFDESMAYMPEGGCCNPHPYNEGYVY
Sequence of ELF1 (P32519 whole entry): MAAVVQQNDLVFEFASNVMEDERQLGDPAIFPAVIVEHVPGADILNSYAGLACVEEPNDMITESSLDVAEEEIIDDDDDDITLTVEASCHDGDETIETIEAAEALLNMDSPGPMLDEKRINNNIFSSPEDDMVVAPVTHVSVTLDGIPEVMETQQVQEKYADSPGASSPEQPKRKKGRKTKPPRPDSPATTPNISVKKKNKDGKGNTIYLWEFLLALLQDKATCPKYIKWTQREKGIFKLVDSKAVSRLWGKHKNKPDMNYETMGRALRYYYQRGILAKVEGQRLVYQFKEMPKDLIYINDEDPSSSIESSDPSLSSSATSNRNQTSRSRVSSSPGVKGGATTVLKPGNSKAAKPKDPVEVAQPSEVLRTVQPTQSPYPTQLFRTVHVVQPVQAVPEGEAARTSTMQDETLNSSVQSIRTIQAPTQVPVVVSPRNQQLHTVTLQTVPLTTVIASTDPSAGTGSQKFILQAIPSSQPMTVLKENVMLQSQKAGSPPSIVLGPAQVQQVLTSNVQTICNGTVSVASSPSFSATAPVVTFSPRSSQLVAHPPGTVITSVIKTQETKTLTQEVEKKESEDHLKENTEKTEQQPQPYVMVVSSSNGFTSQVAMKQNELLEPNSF
Sequence of SPIB (Q01892 whole entry): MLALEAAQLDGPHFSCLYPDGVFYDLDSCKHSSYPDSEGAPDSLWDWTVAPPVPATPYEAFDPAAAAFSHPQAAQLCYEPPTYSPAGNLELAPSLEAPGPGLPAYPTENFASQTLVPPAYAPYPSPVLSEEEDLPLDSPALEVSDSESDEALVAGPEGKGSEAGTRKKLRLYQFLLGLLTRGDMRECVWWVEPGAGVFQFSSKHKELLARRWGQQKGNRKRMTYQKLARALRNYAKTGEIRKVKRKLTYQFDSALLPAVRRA
Sequence of HSF1 (Q00613 whole entry): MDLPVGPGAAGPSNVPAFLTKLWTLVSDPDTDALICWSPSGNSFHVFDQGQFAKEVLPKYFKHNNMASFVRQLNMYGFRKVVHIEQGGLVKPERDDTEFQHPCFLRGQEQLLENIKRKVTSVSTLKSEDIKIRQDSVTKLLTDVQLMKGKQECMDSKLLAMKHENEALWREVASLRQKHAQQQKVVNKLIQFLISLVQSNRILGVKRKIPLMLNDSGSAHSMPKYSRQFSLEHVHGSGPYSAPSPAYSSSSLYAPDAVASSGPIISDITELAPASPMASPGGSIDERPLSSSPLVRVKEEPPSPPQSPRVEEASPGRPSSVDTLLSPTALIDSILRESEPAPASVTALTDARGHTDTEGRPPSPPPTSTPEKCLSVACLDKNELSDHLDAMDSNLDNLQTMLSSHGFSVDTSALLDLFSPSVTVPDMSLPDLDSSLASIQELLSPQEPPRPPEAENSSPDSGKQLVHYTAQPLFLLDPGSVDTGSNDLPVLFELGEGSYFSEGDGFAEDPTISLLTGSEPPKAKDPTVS

Sequence: GAAAAC
- binding signal (FLI1): 1.04 fold enrichment (6-mer frequency, TF over GST control)
- binding signal (GABPA): 1.05 fold enrichment (6-mer frequency, TF over GST control)
- binding signal (ERG): 1.09 fold enrichment (6-mer frequency, TF over GST control)
- binding signal (ELF1): 1.06 fold enrichment (6-mer frequency, TF over GST control)
- binding signal (EHF): 1.09 fold enrichment (6-mer frequency, TF over GST control)
- binding signal (SPI1): 1.07 fold enrichment (6-mer frequency, TF over GST control)
- binding signal (SPIB): 1 fold enrichment (6-mer frequency, TF over GST control)
- binding signal (FEV): 1.08 fold enrichment (6-mer frequency, TF over GST control)
- binding signal (ETV5): 1.13 fold enrichment (6-mer frequency, TF over GST control)
- binding signal (HSF1): 1.08 fold enrichment (6-mer frequency, TF over GST control)
- binding signal (SPIC): 1.21 fold enrichment (6-mer frequency, TF over GST control)
- binding signal (ELF4): 1.12 fold enrichment (6-mer frequency, TF over GST control)
- binding signal (ELK4): 1.16 fold enrichment (6-mer frequency, TF over GST control)
- binding signal (ETV2): 1.04 fold enrichment (6-mer frequency, TF over GST control)
- binding signal (ELF3): 1.08 fold enrichment (6-mer frequency, TF over GST control)
- binding signal (ETV1): 1.13 fold enrichment (6-mer frequency, TF over GST control)
